Test results reported in PubChem BioAssay (NCI).
Compounds without any hit were thinned out: in the full panel of roughly 83,000, 20% have a hit.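 Compound tested at a single concentration for 48 hours in 96-well plates; a percent growth value below 10 was scored as active.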 Values without a mark were called inactive. The source made the active and inactive calls.

System: BT-549 breast
Experiment: NCI-60 one-dose screen, 48 h (100 = growth as untreated, 0 = no growth, -100 = all killed)
Details: 10 µM unless noted
Method: Growth inhibition of the BT-549 human tumor cell line is measured as a screen for anti-cancer activity. Cells are grown in 96 well plates and exposed to the test compound for 48 hours. Compounds are tested at a single concentration, which is 10^-5 M for most compounds. The reported endpoint is percent growth (GI% or GIPRCNT), where numbers from 0 - 100% represent growth inhibition, and numbers from -100% - 0 represent cell death. For example, a value of 40 represents 60% growth inhibition. A value of 0 means no net growth occurred over the course of the experiment. A value of -40 indicates 40% of cells at the beginning of the experiment died by the end of the experiment. A value of -100 means all cells are dead at the end of the experiment.
NCI-60 Human Tumor Cell Lines Screen was performed using the standard one-dose NCI protocol, which is described in more detail at https://dtp.cancer.gov/discovery_development/nci-60/default.htm.
Compounds with GIPRCNT values below 10 were considered active. Activity score was based on GIPRCNT using the following formula: […]
Score is 0 for GIPRCNT values of 100 or above, 50 for GIPRCNT values of 0, and 100 for GIPRCNT values of -100.

Compared with COC(=O)CNC(=O)C(=O)c1c(O)c(O)c(C(C)C)c2cc(C)c(-c3c(C)cc4c(C(C)C)c(O)c(O)c(C(=O)C(=O)NCC(=O)OC)c4c3O)c(O)c12, CCOC(=O)c1sc2ccc(NCc3nc[nH]c3C)cc2c1NC(=O)c1cc(OC)c(OC)c(OC)c1 is higher in growth: 30.2% for the first, 94.8% for the second.

Going from Clc1ccc(-c2cn(-c3ccccc3)c(-c3ccccc3)n2)cc1 to Clc1ccc(-c2nc(NCCc3ccccc3)nc3c(NCCc4ccccc4)cnn23)cc1, the growth rises from 62.9% to 63.6%.

First: CCCCS(=O)(=O)Oc1ccc(-c2nc(C)c(C(=O)OCC)s2)cc1C=O
Second: CCOC(=O)c1sc(-c2ccc(OS(=O)(=O)c3ccc(C(C)(C)C)cc3)c(C=O)c2)nc1C
The growth of the first is higher: 72.2% for the first, 53.6% for the second.

Compared with CCCCOC(=O)c1ccc(NC(=O)C(C)N2CCOCC2)cc1 (stereo not given), CCCCCOC(=O)c1cccc(NC(=O)CN(CC)CC)c1 is lower in growth: 86.6% for the first, 72.6% for the second.

Going from CCOC(=O)Cc1csc2nc(-c3ccccc3)nn12 to CCOC(=O)C(O)C(O)(c1ccccc1)c1ccccc1 (stereo not given), the growth falls from 127% to 103%.

Compared with COc1ccc(OC)c(C(=O)Nc2cccc(-c3cc(=O)c4ccccc4o3)c2)c1, CCOC(=O)c1ccc(-c2ccc3cc(OC)ccc3c2)nc1C is higher in growth: 88.2% for the first, 104% for the second.

Going from COc1ccc(-c2nnc(-c3ccc4c(c3)nc(-c3ccccc3)n4C3CCCCC3)o2)cc1 to NS(=O)(=O)Oc1ccc(-c2sc3cc(O)ccc3c2C(=O)c2ccc(OCCN3CCCCC3)cc2)cc1, the growth rises from 30.9% to 84.6%.

Compared with Cc1cnc(Nc2ccc(OCCN3CCCC3)cc2)nc1NCc1ccco1, Cc1nc(Nc2ccc(NC(=S)Nc3ccccc3)cc2)nc2nc(Nc3ccc(S(=O)(=O)O)cc3)[nH]c(=O)c12 is lower in growth: 78.2% for the first, 61% for the second.

Going from COc1cc(C(=O)/C=C/c2c(C(F)(F)F)nc3ccccn23)cc(OC)c1OC to COc1ccc(/C=C(\C#N)n2nnc3cc(F)c(F)cc32)c(OC)c1OC, the growth rises from 10.4% to 70.9%.

First: Cc1c(C(=O)O[C@H]2[C@@H]3[C@H](C)CC[C@H]3[C@]3(C)O[C@@]2(C2CCCCC2)C[C@H]3OC(=O)CO)ccc2ccccc12
Second: O=C(NC1CCOCC1)c1ccc2c(c1)CN(c1ncc(Cc3cccc(-n4cccn4)c3)s1)CC2
The growth of the first is higher: 33.4% for the first, 31.1% for the second.

First: CN(C)c1cnccn1
Second: CC(=O)c1ccc2c(c1)CCN2
The growth of the first is lower: 73% for the first, 106% for the second.

Going from CCNCCNc1cc(-c2ccc(C(=O)OC)cc2)c(C#N)c2nc3ccccc3n12 to CCNCCNc1cc(-c2ccc(F)cc2)c(C#N)c2nc3ccccc3n12, the growth rises from 68.2% to 70.9%.

Going from NC(N)=N/N=C/c1ccc(Br)cc1 to N=C(N)c1ccc(-c2ccc(-c3ccc(Cl)cc3Cl)o2)nc1, the growth rises from 92.3% to 94.7%.

First: CCN(CC)CCOc1ccc(/C(=C(\C)c2ccc(OC)c(F)c2)c2ccc(Cl)cc2)cc1
Second: Nc1ccc(-c2cc3c(Nc4ccc(OCc5cccc(F)c5)c(Cl)c4)ncnc3s2)cc1
The growth of the first is higher: 89% for the first, 61.2% for the second.

Compared with CCCCCCCC/C=C\CCCCCCCC(=O)Oc1cccc2cccnc12, CCCCCCCCn1cc(C2=C(c3coc4ccc(OC)cc34)C(=O)NC2=O)c2ccccc21 is higher in growth: 65.6% for the first, 87.4% for the second.

Going from CN1C[C@@H](c2ccc(Cl)cc2)[C@]2(NC(=S)N(c3ccccc3)C2=O)[C@@]12C(=O)NC1C=CC(Br)=C[C@H]12 (stereo not given in full) to CC[C@@H](C[C@H](CCO)c1ccccc1)c1cc2ccccc2o1, the growth rises from 56% to 97.7%.

O=C(NCCOCCOCCNc1cccc2c1C(=O)N(C1CCCNC1=O)C2=O)c1cc2c(o1)C(=O)c1ccccc1C2=O (stereo not given) was tested, and the growth was -94.7% (active).
For CN(CCCCCCCCNc1ccnc2ccccc12)Cc1ccc(-c2ccc(-c3ccc(C#N)cc3)s2)cc1, the growth was -30.1% (active).
For O=C(NC(=S)Nc1ccc(-c2nc3ccccc3[nH]2)cc1)c1ccc2ccccc2c1, the growth was 4.76% (active).
With CCOc1ccc(-c2nc3ccc(-c4nc5ccc(N6CCN(C)CC6)cc5[nH]4)cc3[nH]2)cc1OCC the growth was -29.5% (active).
C=C1C(=O)O[C@H]2[C@H]1CC/C(COC(=O)/C=C\C(=O)NCc1ccc(Cn3c(=O)sn(-c4ccc(OC)cc4)c3=O)cc1)=C\CC[C@@]1(C)O[C@@H]21 was tested, and the growth was -51.8% (active).
For CCNCCNc1cc(C2CCCC2)c(C#N)c2nc3ccccc3n12, the growth was 9.57% (active).
With O=C(/C=C/C12c3ccccc3C(c3ccccc31)C1C(=O)N(c3ccccc3)C(=O)C12)c1ccccc1 (stereo not given) the growth was -2.69% (active).
In the case of CCOC(=O)c1c(C)nc2c(c1N)/C(=C/c1ccc(OC)cc1)C(=O)N2Cc1ccc(F)cc1, the growth is reported as -85.5% (active).
